# Experimental data taken from PubChem BioAssay (NCATS).
# “And” between values parts separate entries of the source, which are not always exact repeats. Equal values may be shown once. Results filed as inconclusive are left out. The source made the active and inactive calls. Calls come from the whole dose curve; as a rule, active = well fitted curve in the direction sought with a large enough effect; inconclusive = small, poorly fitted or top-dose-only effect, or another doubt; inactive = no such curve, though single readings can be large; an effect the other way counts as inactive or inconclusive.
# System: Tov112D
# Assay: Primary qHTS to identify gynecologic anti-cancer compounds using libraries of approved drugs and bioactive compounds (AID 1345084); note: nearly all actives have a fitted effect of over 55% in size
# Conditions: Gynecologic cancer cell panel viability, ATPlite luminescence, 48 h; series mostly up to 57.5 µM
# Procedure, shortened: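 Cell viability after 48 h drug treatment, ATPlite luminescence readout; five doses.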
# % is set by controls: 0 for no effect and ±100 for the full control effect.
row,SMILES,Potency
1,CCc1ccc(C2CCNCC2)cc1,inactive
2,C[C@]12CC[C@H]3[C@@H](CCC4=CC(=O)CC[C@@H]43)[C@@H]1CC[C@@H]2O,inactive
3,Cc1ccc(N=CN(C)C=Nc2ccc(C)cc2C)c(C)c1,inactive
4,COP(=O)(OC)OC=C(Cl)Cl,inactive
5,CCN1CCCC1CNC(=O)C(O)(c1ccccc1)c1ccccc1 (stereo unspecified),inactive
6,CN(C)C(=O)Oc1cc(OC(=O)N(C)C)cc(C(O)CNC(C)(C)C)c1 (stereo unspecified),inactive
7,O=C1CN2CCOC2(c2ccccc2Cl)c2cc(Cl)ccc2N1 (stereo unspecified),inactive
8,COP(=S)(OC)Oc1ccc(Sc2ccc(OP(=S)(OC)OC)cc2)cc1,inactive
9,O=C(O)c1nn(Cc2ccc(Cl)cc2Cl)c2ccccc12,inactive
10,COCC(=O)N(c1c(C)cccc1C)C(C)C(=O)OC (stereo unspecified),inactive
11,NC(=O)OCCCc1ccccc1,inactive
12,CCN(CC)CCOC(=O)C(C)(c1ccccc1)c1ccccc1,inactive
13,CCOP(=S)(OCC)O/N=C(\C#N)c1ccccc1,inactive
14,O=C(CCCCl)c1ccc(F)cc1,inactive
15,C[N+]1(C)[C@@H]2CC[C@H]1CC(OC(=O)C(CO)c1ccccc1)C2 (stereo partly specified),inactive
16,CC1=C2[C@H]3OC(=O)[C@@H](C)[C@@H]3CC[C@@]2(C)C=CC1=O,inactive
17,Sc1ccccc1Cl,inactive

# System: not listed separately
# Assay: Drug repurposing screens with cells derived from glioblastoma tumor samples (AID 1345199); note: nearly all actives have a fitted effect of over 40% in size
# Conditions: GBM patient neurospheres viability, ATP luminescence, 48 h; at 21.2 µM (top of the series); tumour line B
# Procedure, shortened: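 Primary testing used CD133+ neurospheres from four GBM patients, seven concentrations, 48 h exposure and ATP-based viability; confirmation added three slower-growing patient lines.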
row,SMILES,"activity, negative = cell killing"
1,C[C@@H]1CN(C2CCC(C#N)(c3ccc(F)cc3)CC2)CC[C@]1(C(=O)O)c1ccccc1 (stereo partly specified),-8.19% (inactive)
2,CN(C)C(=O)Oc1cc(OC(=O)N(C)C)cc(C(O)CNC(C)(C)C)c1 (stereo unspecified),-7.15% (inactive)
3,C[N+]1(C)[C@@H]2CC[C@H]1CC(OC(=O)C(CO)c1ccccc1)C2 (stereo partly specified),-14.5% (inactive)

# Same assay, conditions: GBM patient neurospheres viability, ATP luminescence, 48 h; at 21.2 µM (top of the series); tumour line D
row,SMILES,"activity, negative = cell killing"
1,C[C@@H]1CN(C2CCC(C#N)(c3ccc(F)cc3)CC2)CC[C@]1(C(=O)O)c1ccccc1 (stereo partly specified),-4.39% (inactive)
2,CN(C)C(=O)Oc1cc(OC(=O)N(C)C)cc(C(O)CNC(C)(C)C)c1 (stereo unspecified),-0.819% (inactive)
3,C[N+]1(C)[C@@H]2CC[C@H]1CC(OC(=O)C(CO)c1ccccc1)C2 (stereo partly specified),-3.94% (inactive)

# Same assay, conditions: GBM patient neurospheres viability, ATP luminescence, 48 h; at 45.9 µM (top of the series); tumour line B
row,SMILES,"activity, negative = cell killing"
1,CCC1(CC)C(=O)NC(=O)NC1=O,3.52% (inactive)
2,CC(C)(C)OC(=O)c1ncn2c1[C@@H]1CCCN1C(=O)c1c(Br)cccc1-2,-9.06% (inactive)
3,CN1C(=O)CN=C(c2ccccc2)c2cc([N+](=O)[O-])ccc21,1.05% (inactive)
4,CNC(C)Cc1ccccc1OC (stereo unspecified),-11.6% (inactive)
5,COP(=O)(OC)C(O)C(Cl)(Cl)Cl (stereo unspecified),-5.86% (inactive)
6,C[C@H]1CNCCc2ccc(Cl)cc21,-18.8% (inactive)
7,COc1cc(N)c(Cl)cc1C(=O)NC1CN2CCC1CC2 (stereo unspecified),-1.32% (inactive)
8,COC(=O)C1=CCCN(C)C1,-5.77% (inactive)
9,CCOC(=O)NC(O)C(Cl)(Cl)Cl (stereo unspecified),-7.26% (inactive)
10,OC(O)C(Cl)(Cl)Cl,-7.9% (inactive)
11,C#C[C@]1(O)C=C[C@H]2[C@@H]3CCC4=CC(=O)CC[C@@H]4[C@H]3CC[C@@]21CC,-6.47% (inactive)
12,O=C(O)Cc1ccccc1,-8.63% (inactive)
13,CC(C)(O)C(Cl)(Cl)Cl,4% (inactive)
14,C[N+]1(CCC(C(N)=O)(c2ccccc2)c2ccccc2)CCCCC1,-5.31% (inactive)
15,C[C@]12CC[C@H]3[C@@H](CCC4=CC(=O)CC[C@@H]43)[C@@H]1CC[C@@H]2O,2.47% (inactive) and -10.2% (inactive)
16,Cc1ccc(N=CN(C)C=Nc2ccc(C)cc2C)c(C)c1,-15.5% (inactive)
17,O=C(O)c1nn(Cc2ccc(Cl)cc2Cl)c2ccccc12,-14.7% (inactive)
18,COCC(=O)N(c1c(C)cccc1C)C(C)C(=O)OC (stereo unspecified),-6.18% (inactive)
19,NC(=O)OCCCc1ccccc1,0.315% (inactive)
20,CCN(CC)CCOC(=O)C(C)(c1ccccc1)c1ccccc1,-27.8% (inactive)
21,CCOP(=S)(OCC)O/N=C(\C#N)c1ccccc1,9.02% (inactive)
22,C[N+]1(C)[C@@H]2CC[C@H]1CC(OC(=O)C(CO)c1ccccc1)C2 (stereo partly specified),-1.41% (inactive)
23,CC1=C2[C@H]3OC(=O)[C@@H](C)[C@@H]3CC[C@@]2(C)C=CC1=O,-4.49% (inactive)

# Same assay, conditions: GBM patient neurospheres viability, ATP luminescence, 48 h; at 45.9 µM (top of the series); tumour line D
row,SMILES,"activity, negative = cell killing"
1,CCC1(CC)C(=O)NC(=O)NC1=O,-15.8% (inactive)
2,CC(C)(C)OC(=O)c1ncn2c1[C@@H]1CCCN1C(=O)c1c(Br)cccc1-2,-11.3% (inactive)
3,CN1C(=O)CN=C(c2ccccc2)c2cc([N+](=O)[O-])ccc21,-22.1% (inactive)
4,CNC(C)Cc1ccccc1OC (stereo unspecified),-21% (inactive)
5,COP(=O)(OC)C(O)C(Cl)(Cl)Cl (stereo unspecified),-9.43% (inactive)
6,C[C@H]1CNCCc2ccc(Cl)cc21,-14.1% (inactive)
7,COc1cc(N)c(Cl)cc1C(=O)NC1CN2CCC1CC2 (stereo unspecified),1.82% (inactive)
8,COC(=O)C1=CCCN(C)C1,-12.9% (inactive)
9,CCOC(=O)NC(O)C(Cl)(Cl)Cl (stereo unspecified),-2.34% (inactive)
10,OC(O)C(Cl)(Cl)Cl,-0.425% (inactive)
11,C#C[C@]1(O)C=C[C@H]2[C@@H]3CCC4=CC(=O)CC[C@@H]4[C@H]3CC[C@@]21CC,-10.7% (inactive)
12,O=C(O)Cc1ccccc1,-22.9% (inactive)
13,CC(C)(O)C(Cl)(Cl)Cl,6.2% (inactive)
14,C[N+]1(CCC(C(N)=O)(c2ccccc2)c2ccccc2)CCCCC1,-19.9% (inactive)
15,Cc1ccc(N=CN(C)C=Nc2ccc(C)cc2C)c(C)c1,-9.79% (inactive)
16,COCC(=O)N(c1c(C)cccc1C)C(C)C(=O)OC (stereo unspecified),-6.37% (inactive)
17,NC(=O)OCCCc1ccccc1,-23.1% (inactive)
18,CCOP(=S)(OCC)O/N=C(\C#N)c1ccccc1,-6.28% (inactive)
19,C[N+]1(C)[C@@H]2CC[C@H]1CC(OC(=O)C(CO)c1ccccc1)C2 (stereo partly specified),-16.2% (inactive)
20,CC1=C2[C@H]3OC(=O)[C@@H](C)[C@@H]3CC[C@@]2(C)C=CC1=O,-15.5% (inactive)
